Structures are written as SMILES. Several values for one entry are separate records, joined by “and”; a condition that tells them apart may be missing. Equal values may be shown once. Inconclusive results are not listed. Activity calls are given as the source filed them. The call rests on the fitted dose curve.
Potency means the concentration at half of the fitted maximal effect.

A short description of the first assay: Primary qHTS to identify inhibitors of SARS-CoV-2 cell entry (AID 1645846). Further: nearly all actives have a fitted effect of over 45% in size. As to conditions: SARS-CoV-2 pseudovirus cell entry assay, luminescence; activity change, negative = inhibition: at 57.1 µM (top of the series) unless noted; series mostly up to 57.1 µM. Put shortly: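 Data are normalized to wells receiving SARS-CoV-2-S pseudoparticles and those given bald particles. Entry signal was luciferase luminescence in stable hACE2 Expi293F cells, 48 hr post-infection, after 1 hr compound pretreatment.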
Background: qHTS replaces the single test concentration by a dilution series.
With `O=C1CCCC(=O)C1C(=O)c1ccc(C(F)(F)F)cc1[N+](=O)[O-]`, the result was inactive.

`Cc1ccc(NC(=O)C2(c3ccc4c(c3)OC(F)(F)O4)CC2)nc1-c1cccc(C(=O)O)c1`: the outcome was inactive and the activity change, negative = inhibition was -24.6%.

With `O=C1c2c(O)cccc2[C@@H]([C@@H]2O[C@H](CO)[C@@H](O)[C@H](O)[C@H]2O)c2cc(CO)cc(O)c21`, the activity change, negative = inhibition is -0.84%.

Turning to `N[C@@H](CC(=O)N1CCn2c(nnc2C(F)(F)F)C1)Cc1cc(F)c(F)cc1F`, the activity change, negative = inhibition was -27.8%.

`Cc1ccccc1O`: the activity change, negative = inhibition is -10.9% [at 114 µM].

Regarding `CC(O)[C@H]1CC[C@H]2[C@@H]3CC[C@@H]4C[C@@H](O)CC[C@]4(C)[C@H]3CC[C@]12C` (stereo partly specified), the activity change, negative = inhibition was -11.6% [at 114 µM].

As to `CC(C)C(=O)Oc1ccc(CO)cc1[C@H](CCN(C(C)C)C(C)C)c1ccccc1`, the Potency was 14.1 µM (active).

Regarding `C[C@H]1COc2c(N3CCN(C)CC3)c(F)cc3c(=O)c(C(=O)O)cn1c23`, the activity change, negative = inhibition is -10.7% and -28.1%.

For the compound `OCCCNc1cc(-c2ccnc(Nc3cccc(Cl)c3)n2)ccn1`, the activity change, negative = inhibition is -94.2%.

Consider `O=S(=O)(c1cccc2c(I)cccc12)N1CCCNCC1`, for which the activity change, negative = inhibition is -29.1%.

Regarding `O=C(O)c1nc(=O)[nH]c(=O)[nH]1`, the outcome was “inactive [at 0.702 µM]” and the activity change, negative = inhibition was -18.6% [at 27.1 µM].

For `CO[C@H]1[C@@H](O)[C@H](N)[C@@H](O[C@H]2O[C@H]([C@H](C)N)CC[C@H]2N)[C@H](O)[C@@H]1N(C)C(=O)CN`, the activity change, negative = inhibition was -5.5%.

In the case of `O=C(O)/C=C/c1ccccc1`, the activity change, negative = inhibition is -30.4% [at 114 µM].

Take `CC(=O)O[C@H]1Cc2ccccc2N(C(N)=O)c2ccccc21`: the activity change, negative = inhibition was -29.9%.

For the compound `CC(C)COC(=O)OCN1C(=O)CN(CCN2CC(=O)N(COC(=O)OCC(C)C)C(=O)C2)CC1=O`, the activity change, negative = inhibition was -21.8%.

As for `COc1ccc(/C=C/C(=O)Nc2ccccc2C(=O)O)cc1OC`, the activity change, negative = inhibition was -78.6% and -67.4%.

For the compound `CCc1nc(-c2cccc(C)c2)c(-c2ccnc(NC(=O)c3ccccc3)c2)s1`, the Potency is 25.1 µM (active).

Take `CCC(=O)NCC[C@@H]1CCc2ccc3c(c21)CCO3`: the activity change, negative = inhibition is -26.7%.

`CC1(C)CCC(CN2CCN(c3ccc(C(=O)NS(=O)(=O)c4ccc(NCC5CCOCC5)c([N+](=O)[O-])c4)c(Oc4cnc5[nH]ccc5c4)c3)CC2)=C(c2ccc(Cl)cc2)C1`: the activity change, negative = inhibition is -9.23% and -30%.

A further assay in a line: VSVG counterscreen qHTS to identify inhibitors of SARS-CoV-2 cell entry (AID 1645847). Further: nearly all actives have a fitted effect of over 65% in size. The conditions noted are these: VSV-G pseudotyped particle entry, luciferase; series mostly up to 57.2 µM; activity change, negative = inhibition: at the top concentration. Put shortly:
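Counterscreen using VSV-G (not spike) pseudotyped MLV particles on ACE2-expressing Expi293F cells after 1 h compound preincubation; infection ran 48 h at 37 °C. Data normalized to VSV-G PP and bald-PP wells.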
On to `CC(=O)[C@H]1CC[C@H]2[C@@H]3CCC4=CC(=O)CC[C@]4(C)[C@H]3CC[C@]12C`, for which the Potency is 17.1 µM (active).

Take `Cc1c(-c2ccc(O)cc2)n(Cc2ccc(OCCN3CCCCCC3)cc2)c2ccc(O)cc12`: the Potency is 27.1 µM (active).

`CC(C)C(=O)Oc1ccc(CO)cc1[C@H](CCN(C(C)C)C(C)C)c1ccccc1`: the Potency is 21.5 µM (active).

On to `N#CC(c1ccc(Cl)cc1)c1c(Cl)cc(-n2ncc(=O)[nH]c2=O)cc1Cl` (stereo unspecified), for which the Potency was 21.5 µM (active).

Regarding `COc1ccc(/C=C/C(=O)Nc2ccccc2C(=O)O)cc1OC`, the Potency was 0.857 µM (active).

The values above are taken from PubChem BioAssay (NCATS).
